Reference: PubChem BioAssay (NCATS)
Records with an inconclusive call do not appear. Active and inactive are the calls of the source. The call rests on the fitted dose curve; in most records, active means well fitted curve in the direction sought with a large enough effect; inconclusive means small, poorly fitted or top-dose-only effect, or another doubt; inactive means no such curve, though single readings can be large; an effect the other way counts as inactive or inconclusive.

Legend:
[1] = system: Zika virus NS2B-NS3 protease (linked construct); test: Primary screen NINDS Rhodamine qHTS for Zika virus inhibitors (AID 1347160); further: nearly all actives have a fitted effect of over 55% in size
Summary of the method: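 In 10 mM Tris-HCl pH 8.0 containing 0.01% Tween 20, linked NS2B-NS3 protease (25 nM final) is exposed to test compounds for 15 min. Cleavage of 1.5 microM Rhodamine110 substrate is tracked by fluorescence over 15 min.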

[2] = target: Calcium and integrin-binding protein 1 (Homo sapiens) (UniProt Q99828); test: Primary qHTS for Identification of Calcium Integrin Binding Protein 1 (CIB1) Competitor (AID 1508620);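 further: GST tagged CIB1 binding a fluorescein labelled alphaIIb integrin peptide tracer; top concentration of the series differs between compounds; on the % scale 0 is the no-effect control and ±100 the full control effect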
Summary of the method: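 Fluorescence polarization competition: GST-tagged CIB1 (1 uM final) preincubated with compound 15 min at room temperature, then FITC-labelled alphaIIb peptide (100 nM final) added. After 15 min at room temperature, polarization read at Ex 480/Em 540.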

[3] = target: Glutathione peroxidase 1 (Homo sapiens) (UniProt P07203); test: Primary qHTS Assay for Inhibitors of Recombinant Selenoprotein Glutathione Peroxidase 1 (GPX1) (AID 1845191); further: nearly all actives have a fitted effect of over 65% in size; on activity, negative = inhibition: on the % scale 0 is the no-effect control and ±100 the full control effect
Summary of the method: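 GR-coupled assay: compounds preincubated 30 min at room temperature with GPX1, then reaction started with CHP; final 10 nM GPX1, 1 mM GSH, 0.5 mM CHP, 0.5 mM NADPH, 100 nM GR, 0.01% BSA, pH 7.5 Tris buffer. NADPH fluorescence (340/450 nm) read at 0 and 15 min.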

[4] = target: Phospholipid hydroperoxide glutathione peroxidase GPX4 (Homo sapiens) (UniProt P36969); test: Primary qHTS Assay for Inhibitors of Recombinant Selenoprotein Glutathione Peroxidase 4 (GPX4) (AID 1845192); further: nearly all actives have a fitted effect of over 65% in size
Summary of the method: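 GR-coupled assay: recombinant GPX4 preincubated 30 min with compound at room temperature; final 200 nM GPX4, 1 mM GSH, 0.5 mM cumene hydroperoxide, 0.5 mM NADPH, 100 nM GR, 0.01% BSA, pH 7.5 Tris. NADPH fluorescence (340/450 nm) read at 0 and 15 min.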

[5] = target: Luciferin 4-monooxygenase (Photinus pyralis) (UniProt P08659); test: Primary firefly luciferase (FLuc) qHTS assay for identification of artifact compounds. (AID 1845220); settings: outcome: dose series up to 54.1 µM unless noted; further: nearly all actives have a fitted effect of over 60% in size
Summary of the method: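 Enzymatic FLuc inhibition assay: compounds pre-exposed to luciferin/ATP (10 uM each) for 15 min, then purified P. pyralis enzyme at 10 nM added. Read-out: luminescence at 5 min.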

[6] = Primary fluorescence-based thiol-reactive (MSTI) qHTS assay for identification of artifact compounds. (AID 1845221);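 further: thiol-reactive compounds lower the probe fluorescence signal; nearly all actives have a fitted effect of over 65% in size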
Summary of the method: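 Compounds were incubated 1 h at room temperature in the dark with the MSTI probe (4 uM) in PBS pH 7.4, 2% DMSO. Signals were normalized between Acetyl-MSTI and MSTI.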

[7] = system: Nanoluciferase (engineered Oplophorus gracilirostris luciferase); test: Primary Nanoluciferase (NLuc) qHTS assay for identification of artifact compounds. (AID 1845222);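 further: NLuc secreted into diluted conditioned medium of S16 cells; 0% = DMSO and -100% = no enzyme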
Summary of the method: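 S16 cell supernatant NLuc, 1:55; cpds qHTS; 15 min RT dark; Nano-Glo substrate 1:100, 5 min; luminescence; Hill fit of % inhibition.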

[8] = Primary redox qHTS assay for identification of artifact compounds. (AID 1845223);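 further: 0% = DMSO and 100% = reference compound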
Summary of the method: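 Amplex Red (25 uM) and HRP (250 mU/mL) in HBSS, with compounds for 15 min, then 250 uM DTT for 30 min, room temperature, dark. Fluorescence 525/598 nm read; normalized to DMSO and 10 uM DA3003; Hill fit.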

CRL-7250 = normal cell line; test: Cytotoxic Profiling of Annotated Libraries Using Quantitative High-Throughput Screening (AID 1296008); settings: Five cell lines viability, CellTiter-Glo ATP luminescence, 48-72 h; max response: stronger effect = lower value; further: nearly all actives have a fitted effect of over 60% in size; further: potency means the concentration at half of the fitted maximal effect
Summary of the method: (§1)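 Cells exposed to compounds for 48 or 72 hr at 37 degrees Celsius. Viability read as ATP-coupled luminescence with CellTiter-Glo after 10 min at room temperature.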

Es-2 = test: Primary qHTS to identify gynecologic anti-cancer compounds using libraries of approved drugs and bioactive compounds (AID 1345084); settings: Gynecologic cancer cell panel viability, ATPlite luminescence, 48 h; series mostly up to 57.5 µM; further: nearly all actives have a fitted effect of over 55% in size; further: potency means the concentration at half of the fitted maximal effect; on activity change, negative = cytotoxicity: on the % scale 0 is the no-effect control and ±100 the full control effect
Summary of the method: (§2)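 Luminescence from the ATPlite ATP-monitoring reagent indicates viable cell number; lower signal means cytotoxicity. Cells received compound 16 h after seeding and were exposed for 48 h across five concentrations.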

JEG-3 = test: as above; settings: Gynecologic cancer cell panel viability, ATPlite luminescence, 48 h; series mostly up to 57.5 µM
Summary of the method: as §2

OV90 = test: as above; settings: Gynecologic cancer cell panel viability, ATPlite luminescence, 48 h; series mostly up to 57.5 µM
Summary of the method: as §2

Tov-21-G = test: as above; settings: Gynecologic cancer cell panel viability, ATPlite luminescence, 48 h; series mostly up to 57.5 µM
Summary of the method: as §2

Tov112D = test: as above; settings: Gynecologic cancer cell panel viability, ATPlite luminescence, 48 h; series mostly up to 57.5 µM
Summary of the method: as §2

CASKI = test: as above; settings: Gynecologic cancer cell panel viability, ATPlite luminescence, 48 h; series mostly up to 57.5 µM
Summary of the method: as §2

KB-3-1 = test: Cytotoxic Profiling of Annotated Libraries Using Quantitative High-Throughput Screening (AID 1296008); settings: Five cell lines viability, CellTiter-Glo ATP luminescence, 48-72 h; max response: stronger effect = lower value; further: nearly all actives have a fitted effect of over 60% in size; further: potency means the concentration at half of the fitted maximal effect
Summary of the method: as §1

C33A = test: Primary qHTS to identify gynecologic anti-cancer compounds using libraries of approved drugs and bioactive compounds (AID 1345084); settings: Gynecologic cancer cell panel viability, ATPlite luminescence, 48 h; series mostly up to 57.5 µM; further: nearly all actives have a fitted effect of over 55% in size; further: potency means the concentration at half of the fitted maximal effect; on activity change, negative = cytotoxicity: on the % scale 0 is the no-effect control and ±100 the full control effect
Summary of the method: as §2

CAOV3 = test: as above; settings: Gynecologic cancer cell panel viability, ATPlite luminescence, 48 h; series mostly up to 57.5 µM
Summary of the method: as §2

Hek293T = test: as above; settings: Gynecologic cancer cell panel viability, ATPlite luminescence, 48 h, control line for the selectivity index; series mostly up to 57.5 µM
Summary of the method: as §2

PA-1 = test: as above; settings: Gynecologic cancer cell panel viability, ATPlite luminescence, 48 h; series mostly up to 57.5 µM
Summary of the method: as §2

Calcium and integrin-binding protein 1 (Homo sapiens), sequence (Q99828 whole entry, looked up): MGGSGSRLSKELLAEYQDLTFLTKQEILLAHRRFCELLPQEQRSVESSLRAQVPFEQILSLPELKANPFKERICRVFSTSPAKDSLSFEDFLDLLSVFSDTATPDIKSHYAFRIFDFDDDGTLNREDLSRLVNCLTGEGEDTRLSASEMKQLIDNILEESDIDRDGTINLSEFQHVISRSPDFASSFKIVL
Glutathione peroxidase 1 (Homo sapiens), sequence (P07203 whole entry, looked up): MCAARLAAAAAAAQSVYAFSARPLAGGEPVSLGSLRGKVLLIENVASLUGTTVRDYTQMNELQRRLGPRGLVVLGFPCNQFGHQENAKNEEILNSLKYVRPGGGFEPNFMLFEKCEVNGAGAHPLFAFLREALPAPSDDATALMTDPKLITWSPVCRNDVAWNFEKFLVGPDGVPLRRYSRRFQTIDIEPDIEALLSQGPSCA
Phospholipid hydroperoxide glutathione peroxidase GPX4 (Homo sapiens), sequence (P36969 whole entry, looked up): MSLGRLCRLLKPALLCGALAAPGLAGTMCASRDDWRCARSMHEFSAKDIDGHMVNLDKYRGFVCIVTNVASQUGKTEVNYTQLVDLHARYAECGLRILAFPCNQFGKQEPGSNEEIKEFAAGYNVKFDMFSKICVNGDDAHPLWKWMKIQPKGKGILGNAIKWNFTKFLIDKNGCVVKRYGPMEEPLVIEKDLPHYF

C[C@]12CC[C@H](O[C@@H]3O[C@H](CO)[C@@H](O)[C@H](O)[C@H]3O)CC1=CC[C@@H]1C2CC[C@]2(C)[C@@H](C3=CC(=O)OC3)CC[C@]12O (stereo not given in full)
active: Potency (CRL-7250) 3.43 µM | Potency (Es-2) 10 µM | Potency (Tov-21-G) 6.31 µM | Potency (Tov112D) 3.16 µM
inactive: Potency [1] | Potency [2] | Potency [3] | Potency [4] | outcome [5] inactive [at 25.7 µM] | Potency [6] | Potency [7] | Potency [8] | Potency (JEG-3) | Potency (OV90)

C/C=C(\C)C(O)C(C)/C=C(C)/C=C/C/C(C)=C/Cc1nc(OC)c(OC)c(O[C@@H]2O[C@@H](C)[C@H](O)[C@@H](O)[C@H]2O)c1C (stereo not given in full)
inactive: Potency [1] | Potency [2] | Potency [3] | Potency [4] | Potency [6] | Potency [7] | Potency (OV90) | Potency (Tov112D)
active: Potency (CRL-7250) 0.796 µM | Potency (CASKI) 3.98 µM

C[C@@H]1O[C@@H](O[C@H]2CC[C@@]3(C)C(CC[C@@H]4C3CC[C@]3(C)[C@@H](C5=CC(=O)OC5)CC[C@]43O)C2)[C@H](O[C@@H]2O[C@H](CO)[C@@H](O)[C@H](O)[C@H]2O)[C@H](O)[C@H]1O (stereo not given in full)
inactive: Potency [1] | Potency [2] | Potency [3] | Potency [4] | outcome [5] | Potency [6] | Potency [7]
active: Potency (KB-3-1) 0.862 µM | Potency (C33A) 0.562 µM | Potency (CAOV3) 1 µM | Potency (Es-2) 0.891 µM | Potency (Hek293T) 0.891 µM | Potency (JEG-3) 2.82 µM | Potency (PA-1) 1 µM | Potency (Tov-21-G) 0.708 µM | Potency (Tov112D) 0.224 µM

CCCCOC(=O)c1ccnc2cc(C(OCCN3CCCCC3)c3ccccc3Cl)sc12 (stereo not given)
inactive: Potency [1] | Potency [2] | Potency [3] | Potency [4] | outcome [5] | Potency [7] | Potency [8] | max response (CRL-7250) -4.2% | Potency (C33A) | Potency (CAOV3) | Potency (CASKI) | Potency (Es-2) | Potency (Hek293T) | Potency (JEG-3) | Potency (OV90) | Potency (PA-1) | Potency (Tov-21-G) | Potency (Tov112D)

CC[C@@H](C)[C@H]1C(=O)O[C@H](C(C)C)C(=O)N(C)[C@@H](C(C)C)C(=O)O[C@H](C(C)C)C(=O)N(C)[C@@H](C(C)C)C(=O)O[C@H](C(C)C)C(=O)N1C
active: Potency (CRL-7250) 3.85 µM
inactive: Potency [1] | Potency [2] | Potency [3] | Potency [4] | outcome [5] | Potency [6] | Potency [7] | Potency [8] | Potency (CASKI) | Potency (JEG-3)

CC[C@@H]1/C=C/C=C/C[C@H](C)C(O)[C@](C)(O)C(=O)[C@H](C)C(O)[C@H](C)C(=O)[C@H](C)[C@@H](O)[C@H](C)/C=C/C(=O)O[C@H]2[C@@H](C)[C@@H](CC1)O[C@]1(O[C@H](C[C@H](C)O)[C@H](C)CC1=O)[C@@H]2C (stereo not given in full)
inactive: Potency [1] | Potency [2] | Potency [3] | Potency [4] | outcome [5] inactive [at 11.6 µM] | activity change, negative = thiol reactive [6] -8.56% [at 11.5 µM] | activity, negative = inhibition [7] -0.681% [at 11.6 µM] | redox activity (% of DA3003) [8] 13.1% [at 11.5 µM] | activity change, negative = cytotoxicity (CAOV3) -25.5% [at 11.6 µM] | activity change, negative = cytotoxicity (CASKI) -1.41% [at 11.6 µM] | activity change, negative = cytotoxicity (Es-2) -1.68% [at 11.6 µM] | activity change, negative = cytotoxicity (JEG-3) 22.8% [at 11.6 µM] | activity change, negative = cytotoxicity (Tov-21-G) 25.5% [at 11.6 µM] | activity change, negative = cytotoxicity (Tov112D) -13.7% [at 11.6 µM]
active: Potency (KB-3-1) 0.0491 µM

CO[C@@H]1[C@@H](O)[C@@H](O[C@H]2CC[C@]3(C=O)C4CC[C@]5(C)[C@@H](C6=CC(=O)OC6)CC[C@]5(O)[C@@H]4CC[C@H]3C2)O[C@@H](C)[C@H]1O[C@@H]1O[C@H](CO[C@@H]2O[C@H](CO)[C@@H](O)[C@H](O)[C@H]2O)[C@@H](O)[C@H](O)[C@H]1O (stereo not given in full)
inactive: Potency [1] | Potency [2] | Potency [3] | Potency [4] | activity change, negative = thiol reactive [6] 52.3% [at 11.5 µM] | activity, negative = inhibition [7] 1.53% [at 11.6 µM] | redox activity (% of DA3003) [8] 5.87% [at 11.5 µM] | activity change, negative = cytotoxicity (CAOV3) -17.5% [at 11.6 µM] | activity change, negative = cytotoxicity (CASKI) 13.6% [at 11.6 µM] | activity change, negative = cytotoxicity (JEG-3) -2.75% [at 11.6 µM] | activity change, negative = cytotoxicity (OV90) 8.02% [at 11.6 µM]
active: Potency (CRL-7250) 2.19 µM | Potency (C33A) 3.55 µM | Potency (Es-2) 2 µM | Potency (Tov-21-G) 3.55 µM | Potency (Tov112D) 2.51 µM
